CYP2C19 inh = inhibitors of human CYP2C19; P33261; CYP2C19 Supersomes, luciferin-H EGE luminescence, 30 min; inhibition, % at 5 µM; hit rate 21% among 96,000; AID 778;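 active means CYP2C19 inhibition above a set limit at 5 µM in the primary screen, cut at about 50% in these data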;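 further: plate controls were negative control wells for no effect and 2.5 mM tranylcypromine positive control for full effect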
PostGolgi yeast = growth inhibition of a yeast mutant, post-Golgi transport screen. post-Golgi transport phenotypic cell assay. AID 739. hit rate 0.9% among 98,000. inhibition, % at 10 µM;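 further: yeast cells grown in 1536-well plates; yeast grown about 18 h at 30C before absorbance read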
CYP2C9 inhib = human CYP2C9 inhibition | P11712 | CYP2C9 Supersomes, luciferin-H conversion, luminescence | inhibition, % at 5 µM | hit rate 20% among 96,000 | AID 777;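 active means blocking of liver enzyme CYP2C9 beyond about 50% at 5 µM, limit read from the data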
Target sequence (P11712 whole entry, looked up): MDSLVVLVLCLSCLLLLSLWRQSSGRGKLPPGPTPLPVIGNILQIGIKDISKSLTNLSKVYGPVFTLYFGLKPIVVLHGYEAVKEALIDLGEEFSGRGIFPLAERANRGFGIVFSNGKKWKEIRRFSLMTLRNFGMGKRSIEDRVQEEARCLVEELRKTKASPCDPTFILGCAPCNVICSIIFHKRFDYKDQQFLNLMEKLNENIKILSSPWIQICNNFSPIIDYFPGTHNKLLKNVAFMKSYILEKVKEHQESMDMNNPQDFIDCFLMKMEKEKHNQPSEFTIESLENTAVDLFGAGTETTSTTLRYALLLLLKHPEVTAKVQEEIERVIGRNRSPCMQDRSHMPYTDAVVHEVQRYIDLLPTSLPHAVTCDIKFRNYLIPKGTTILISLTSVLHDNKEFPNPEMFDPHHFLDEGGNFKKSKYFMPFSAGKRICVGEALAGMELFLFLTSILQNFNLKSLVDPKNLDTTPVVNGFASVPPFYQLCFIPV
PostGolgi ctrl = yeast control strain growth, post-Golgi counter-screen | efflux-deficient yeast background strain, growth absorbance A615, 16 h | inhibition, % at 10 µM | hit rate 5% among 98,000 | AID 738
CYP2C9 activ = activators of human CYP2C9. P11712. recombinant CYP2C9, luciferin-H conversion, luminescence; active compounds read high; factor 1 = untreated enzyme, 0 = blocked. activation factor at 5 µM. hit rate 1.4% among 96,000. AID 1024;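 active means activation factor of 2 or more for CYP2C9 at a 5 µM dose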;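 further: 0 = sulfaphenazole-blocked wells and 1 = vehicle-only wells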
CYP2C19 activ = activators of human cytochrome P450 2C19; recombinant CYP2C19, luciferin-H EGE luminescence; active compounds read high; 0 = fully inhibited enzyme, 1 = untreated enzyme; AID 1025; P33261; activation factor at 5 µM; 96,000 tested, under 10 active;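 active means activation factor of at least 2 at 5 µM in the primary screen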;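 further: 0 = wells with 2.5 mM tranylcypromine and 1 = vehicle-only wells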
Starred values were filed as active, the others as inactive; / = no result given. Rows were chosen to be rich in hits. Some 32% of all compounds tested hit in one or more screens of this group. Unless noted, no stated cut-off is given here; in the data, active means inhibition above about 30%; inactive means the rest.

SMILES | CYP2C19 inh | PostGolgi yeast | CYP2C9 inhib | PostGolgi ctrl | CYP2C9 activ | CYP2C19 activ
COC(=O)C(Cc1cnc[nH]1)NC(=O)C1CCC(=O)N1 (stereo not given) | -1 | -1 | 14 | 4 | 0.9 | 1
N#CCCSc1nc(N2CCOCC2)c2c(c1C#N)CCCC2 | 91* | 9 | 97* | 17 | 0 | 0.1
COc1cccc(NS(=O)(=O)c2ccc(S(=O)(=O)N3CCOCC3)cc2)c1 | 93* | 3 | 67* | 15 | 0.3 | 0.1
CCSc1nnc(NC(=O)c2ccc(Br)s2)s1 | 0 | -9 | 57* | 7 | 0.4 | 1
Cc1nc2nc(C)c(CCC(=O)Nc3ccc4c(c3)OCO4)c(C)n2n1 | -6 | -5 | 4 | 4 | 1 | 1.1
c1ccc(Nc2nc(-c3cccs3)cs2)nc1 | / | -8 | / | 31* | / | /
CC1CCC(C(C)C)C2=C1C(C#N)(C#N)C(C#N)(C#N)C(c1ccccc1)N2 (stereo not given) | 48 | -4 | 70* | 9 | 0.3 | 0.5
O=c1[nH]c(SCc2ccccc2Cl)nc2c1cnn2-c1ccccc1 | -6 | -13 | 2 | 42* | 1 | 1.1
CC(C)(C)c1cc(/C=N/NC(=O)Cc2nc3ccccc3[nH]2)cc(C(C)(C)C)c1O | 93* | 4 | 99* | 15 | 0 | 0.1
Cc1ccc(-c2noc(CN(C(=O)C(c3ccccc3)c3ccccc3)C(C)C)n2)cc1 | 22 | -2 | 66* | 12 | 0.3 | 0.8
Cc1ccc(-c2nnc(CSc3nc4cc5c(cc4cc3C)OCO5)o2)cc1 | 32 | -6 | 65* | 18 | 0.4 | 0.7
CCOCC(=O)Nc1nc(-c2ccccc2)c(CC)s1 | -1 | 5 | 31 | 5 | 0.7 | 1
CN(C)S(=O)(=O)Nc1ccc2c(c1)OCO2 | 76* | 5 | 25 | 4 | 0.8 | 0.2
Cc1occc1C(=O)Nc1ccc(S(=O)(=O)N2CCN(C)CC2)cc1 | 16 | -17 | 21 | 1 | 0.8 | 0.8
CCc1c(C)c(C#N)c2nc3ccccc3n2c1N1CCN(c2cc(C)ccn2)CC1 | 22 | 26 | 67* | -3 | 0.3 | 0.8
COC(=O)[C@H](CCSC)NC(=O)N1CCN(Cc2ccccc2)CC1 | 21 | 1 | 16 | 7 | 0.8 | 0.8
C=CCn1c(N)c(C(=O)OC(C)CC)c2nc3ccccc3nc21 (stereo not given) | 56* | -2 | 83* | 38* | 0.2 | 0.4
O=C(Nc1ccc(Cl)cc1)N1CCC(c2nc(-c3ccccc3Cl)no2)CC1 | 0 | 11 | 5 | 40* | 0.9 | 1
Nc1c(Br)cc(Br)c(N2CCCC2=O)c1Br | 54* | -10 | -327 | 3 | 4.3* | 0.5
CC(C)N(CCNC(=O)c1cn(C)c2ccc(S(=O)(=O)N(C)C)cc2c1=O)Cc1ccccc1 | 11 | -4 | 51* | 8 | 0.5 | 0.9
CCSc1nnc(-c2ccccc2NC(C)=O)c(=O)[nH]1 | -6 | 5 | 16 | -3 | 0.8 | 1.1
O=C(CSc1ccc2nnc(-c3cccnc3)n2n1)N1CCc2ccccc21 | 0 | / | 35 | / | 0.7 | 1
Cc1cccn2cc(CCNS(=O)(=O)c3ccc4c(c3)OCCO4)nc12 | 42 | -9 | -27 | 7 | 1.3 | 0.6
COc1cc(S(=O)(=O)NCC2OCCc3ccccc32)ccc1-n1cnnn1 (stereo not given) | 91* | 4 | 53* | -6 | 0.5 | 0.1
CC(C)N1C(=O)C(Cc2nc3ccccc3c(=O)n2-c2ccccc2)c2ccccc21 (stereo not given) | 23 | -6 | 35 | 27 | 0.7 | 0.8
SMILES | CYP2C19 inh | PostGolgi yeast | CYP2C9 inhib | PostGolgi ctrl | CYP2C9 activ | CYP2C19 activ
CCc1nnc(NC(=O)CSc2nnc3c4ccccc4n(C)c3n2)s1 | 10 | 8 | 58* | 2 | 0.4 | 0.9
NS(=O)(=O)c1ccc(S(=O)(=O)N(Cc2ccccc2F)CC2CCCO2)cc1 (stereo not given) | 11 | -1 | 3 | 3 | 1 | 0.9
CCCn1nc(CC(=O)OCC)c2ccccc2c1=O | 17 | 1 | 23 | 3 | 0.8 | 0.8
Nc1cc(=O)[nH]n1C1CCN(c2ccccc2)CC1 | 12 | 1 | -37 | 1 | 1.4 | 0.9
COC(=O)c1cc(Br)c(=O)n(-c2cccc(F)c2)c1 | 52* | -6 | 0 | 2 | 1 | 0.5
O=C(CCNS(=O)(=O)c1cccs1)NCc1ccccc1 | 83* | 21 | 23 | 12 | 0.8 | 0.2
C=CCn1c(SCc2c(C)noc2C)nc2ccccc2c1=O | 95* | -5 | 97* | 16 | 0 | 0
Cc1onc(-c2ccccc2)c1C(=O)n1cccn1 | 41 | 4 | 7 | -4 | 0.9 | 0.6
N#Cc1c(SCC(=O)N2CCOCC2)nsc1SCC(=O)N1CCOCC1 | -13 | -3 | -8 | -7 | 1.1 | 1.1
CSc1ccccc1NC(=O)C1CCCO1 (stereo not given) | -10 | / | -29 | / | 1.3 | 1.1
COc1ccc(-c2cc(C#N)nc(N3CCN(c4ccccc4)CC3)n2)cc1 | 17 | -6 | 22 | 15 | 0.8 | 0.8
COC(=O)c1cc(C(=O)c2cccc(Cl)c2Cl)cn1C | 90* | -4 | -96 | 0 | 2* | 0.1
COc1ccc(N2C(=O)CC(N3CCN(C4CCc5ccccc5C4)CC3)C2=O)cc1 (stereo not given) | 3 | 4 | -3 | -3 | 1 | 1
O=S(=O)(NCCc1csc(-c2cccnc2)n1)c1ccc2c(c1)OCCO2 | 51* | -2 | 30 | 21 | 0.7 | 0.5
COc1ccc(S(=O)(=O)N2CCN(C(=O)c3cnc(C)cn3)CC2)cc1 | 50* | 2 | 0 | -9 | 1 | 0.5
COc1ccc(CCNC(=O)c2cnccn2)cc1 | 53* | -10 | 7 | -7 | 0.9 | 0.5
Cn1c(SCc2cccc3ccccc23)nnc1-c1ccco1 | 83* | -2 | -40 | 10 | 1.4 | 0.2
CCN(CC)CC(=O)N(CC(=O)Nc1c(C)cc(C)cc1C)C1CCCCC1 | 5 | 1 | 8 | 3 | 0.9 | 0.9
Cc1ccc2nc(N3CCN(S(=O)(=O)c4ccc(C)c(Cl)c4)CC3)c(C#N)cc2c1 | 20 | -4 | 42 | 9 | 0.6 | 0.8
O=C(NC1CCCc2ccccc21)C1CCN(S(=O)(=O)c2cccc3nsnc23)CC1 (stereo not given) | 8 | -3 | -3 | 5 | 1 | 0.9
Cn1cc(Cl)c(C(=O)Nc2cccc(Cl)c2Cl)n1 | 49 | 1 | 16 | 12 | 0.8 | 0.5
Cc1nc2ccccc2n1CCc1nc2c3ccccc3nc(SCC#N)n2n1 | 17 | -21 | 1 | 26 | 1 | 0.8
COC(=O)c1cc(Br)c(=O)n(-c2ccc(OC)cc2)c1 | 55* | -1 | 12 | -9 | 0.9 | 0.4
COc1ccc(N2CCN(C(=O)c3ccc4c(c3)OCO4)CC2)cc1 | -1 | 1 | 13 | 9 | 0.9 | 1

From PubChem
